Measured values from article PMC7862700, “An all-to-all approach to the identification of sequence-specific readers for epigenetic DNA modifications on cytosine”.

Columns and labels:
Assay in all cases: DAPPL (digital affinity profiling via proximity ligation, sequencing); 10 mM Tris-HCl pH 7.5, 50 mM NaCl, 1 mM DTT, 4% glycerol, room temperature, 30 min; GST-TFs on glutathione beads, 16-mer random dsDNA library, 0.1% formaldehyde crosslink after washing; high values mean tight binding
[1] = target: T1, FLI1 (Homo sapiens, UniProt Q01543 1-452); conditions: protein: recombinant; tags: N-terminal GST; dsDNA, one strand shown
T1 sequence: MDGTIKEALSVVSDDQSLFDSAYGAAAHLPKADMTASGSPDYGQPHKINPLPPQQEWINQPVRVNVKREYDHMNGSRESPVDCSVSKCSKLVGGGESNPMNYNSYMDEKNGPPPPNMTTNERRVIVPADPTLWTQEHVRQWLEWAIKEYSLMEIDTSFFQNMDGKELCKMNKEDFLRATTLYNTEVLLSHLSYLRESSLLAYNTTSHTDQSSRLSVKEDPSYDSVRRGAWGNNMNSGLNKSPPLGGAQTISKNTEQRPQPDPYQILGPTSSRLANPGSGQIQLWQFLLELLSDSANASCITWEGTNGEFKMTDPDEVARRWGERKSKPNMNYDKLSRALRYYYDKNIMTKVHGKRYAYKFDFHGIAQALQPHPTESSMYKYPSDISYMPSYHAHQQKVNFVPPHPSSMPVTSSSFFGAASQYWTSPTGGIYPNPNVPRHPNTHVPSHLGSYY
Method in brief: (§1)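 Human transcription factors were made in yeast as GST fusions, captured on glutathione beads and barcoded with DNA. With a tag-only sample included, the pool was incubated with 200 nmole of a random double-stranded 16-mer DNA library in Tris/NaCl/DTT/glycerol buffer at room temperature for 30 min, then crosslinked with 0.1% formaldehyde after washing, ligated by proximity, amplified and sequenced. For binding signal, each hexamer's read frequency for a factor is divided by its frequency for the tag-only sample.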

[2] = target: T2, ELK1 (Homo sapiens, UniProt P19419 1-428); conditions: protein: recombinant; tags: N-terminal GST; dsDNA, one strand shown
T2 sequence: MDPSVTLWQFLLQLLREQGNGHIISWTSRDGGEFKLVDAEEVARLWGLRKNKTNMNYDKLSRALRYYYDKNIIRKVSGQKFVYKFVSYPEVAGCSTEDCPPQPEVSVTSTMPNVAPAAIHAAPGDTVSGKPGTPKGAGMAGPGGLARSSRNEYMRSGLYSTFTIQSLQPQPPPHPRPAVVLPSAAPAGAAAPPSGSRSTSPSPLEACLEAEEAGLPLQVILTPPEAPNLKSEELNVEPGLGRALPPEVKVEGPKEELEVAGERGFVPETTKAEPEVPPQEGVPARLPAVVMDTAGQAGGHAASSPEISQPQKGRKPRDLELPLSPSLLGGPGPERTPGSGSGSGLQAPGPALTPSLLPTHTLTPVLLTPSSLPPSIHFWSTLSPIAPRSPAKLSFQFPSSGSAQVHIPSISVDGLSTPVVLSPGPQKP
Method in brief: as §1

[3] = target: T3, GABPA (Homo sapiens, UniProt Q06546 1-454); conditions: protein: recombinant; tags: N-terminal GST; dsDNA, one strand shown
T3 sequence: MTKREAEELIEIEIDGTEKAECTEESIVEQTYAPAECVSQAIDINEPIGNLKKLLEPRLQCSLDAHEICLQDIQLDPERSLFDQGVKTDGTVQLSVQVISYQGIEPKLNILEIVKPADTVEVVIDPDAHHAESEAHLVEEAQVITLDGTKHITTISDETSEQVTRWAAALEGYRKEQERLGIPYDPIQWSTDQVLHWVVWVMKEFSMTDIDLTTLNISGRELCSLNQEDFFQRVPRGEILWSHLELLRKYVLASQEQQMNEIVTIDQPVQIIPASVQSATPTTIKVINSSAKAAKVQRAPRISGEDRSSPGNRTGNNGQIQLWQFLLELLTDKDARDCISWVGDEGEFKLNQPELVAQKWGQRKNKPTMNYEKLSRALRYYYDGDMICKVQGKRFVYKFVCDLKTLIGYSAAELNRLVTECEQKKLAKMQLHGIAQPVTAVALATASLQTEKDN
Method in brief: as §1

[4] = target: T4, ERG (Homo sapiens, UniProt P11308 1-479); conditions: protein: recombinant; tags: N-terminal GST; dsDNA, one strand shown
T4 sequence: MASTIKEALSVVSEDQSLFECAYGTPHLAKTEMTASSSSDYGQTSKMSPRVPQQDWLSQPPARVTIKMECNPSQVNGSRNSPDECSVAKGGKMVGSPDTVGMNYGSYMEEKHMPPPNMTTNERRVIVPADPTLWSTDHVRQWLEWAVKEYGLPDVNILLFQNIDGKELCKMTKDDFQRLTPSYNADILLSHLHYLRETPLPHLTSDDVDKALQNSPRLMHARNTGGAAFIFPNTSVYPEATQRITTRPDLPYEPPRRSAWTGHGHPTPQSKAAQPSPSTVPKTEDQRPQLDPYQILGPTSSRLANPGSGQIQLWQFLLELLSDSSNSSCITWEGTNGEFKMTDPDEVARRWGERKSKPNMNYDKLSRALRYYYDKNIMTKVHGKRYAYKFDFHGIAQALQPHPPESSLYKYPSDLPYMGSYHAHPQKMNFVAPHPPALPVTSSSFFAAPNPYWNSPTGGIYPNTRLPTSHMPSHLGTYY
Method in brief: as §1

[5] = target: ELF1 (Homo sapiens, UniProt P32519 1-619); conditions: protein: recombinant; tags: N-terminal GST; dsDNA, one strand shown
Method in brief: as §1

[6] = target: T5, EHF (Homo sapiens, UniProt Q9NZC4 1-300); conditions: protein: recombinant; tags: N-terminal GST; dsDNA, one strand shown
T5 sequence: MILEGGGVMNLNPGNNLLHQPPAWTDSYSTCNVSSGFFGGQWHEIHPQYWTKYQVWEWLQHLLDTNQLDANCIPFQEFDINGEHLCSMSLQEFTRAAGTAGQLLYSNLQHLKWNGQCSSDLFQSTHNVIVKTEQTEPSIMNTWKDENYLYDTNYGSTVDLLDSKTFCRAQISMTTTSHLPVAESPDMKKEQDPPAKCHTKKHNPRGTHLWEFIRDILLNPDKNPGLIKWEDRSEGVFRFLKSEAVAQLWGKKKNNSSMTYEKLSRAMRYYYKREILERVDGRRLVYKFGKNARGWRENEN
Method in brief: as §1

[7] = target: SPI1 (Homo sapiens, UniProt P17947 1-270); conditions: protein: recombinant; tags: N-terminal GST; dsDNA, one strand shown
Method in brief: as §1

[8] = target: SPIB (Homo sapiens, UniProt Q01892 1-262); conditions: protein: recombinant; tags: N-terminal GST; dsDNA, one strand shown
Method in brief: as §1

[9] = target: T6, ELK3 (Homo sapiens, UniProt P41970 1-407); conditions: protein: recombinant; tags: N-terminal GST; dsDNA, one strand shown
T6 sequence: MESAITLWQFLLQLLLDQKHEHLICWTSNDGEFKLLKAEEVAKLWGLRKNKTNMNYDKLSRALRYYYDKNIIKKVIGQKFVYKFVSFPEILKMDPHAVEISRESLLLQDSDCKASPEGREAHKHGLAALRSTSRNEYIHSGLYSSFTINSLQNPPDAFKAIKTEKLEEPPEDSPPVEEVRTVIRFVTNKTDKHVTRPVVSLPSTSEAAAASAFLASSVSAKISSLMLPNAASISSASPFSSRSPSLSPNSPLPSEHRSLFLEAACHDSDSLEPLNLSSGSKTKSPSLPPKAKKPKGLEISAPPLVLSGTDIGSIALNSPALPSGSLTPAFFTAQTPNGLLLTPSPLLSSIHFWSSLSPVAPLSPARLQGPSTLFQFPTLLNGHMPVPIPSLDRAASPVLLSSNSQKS
Method in brief: as §1

[10] = target: T7, FEV (Homo sapiens, UniProt Q99581 1-238); conditions: protein: recombinant; tags: N-terminal GST; dsDNA, one strand shown
T7 sequence: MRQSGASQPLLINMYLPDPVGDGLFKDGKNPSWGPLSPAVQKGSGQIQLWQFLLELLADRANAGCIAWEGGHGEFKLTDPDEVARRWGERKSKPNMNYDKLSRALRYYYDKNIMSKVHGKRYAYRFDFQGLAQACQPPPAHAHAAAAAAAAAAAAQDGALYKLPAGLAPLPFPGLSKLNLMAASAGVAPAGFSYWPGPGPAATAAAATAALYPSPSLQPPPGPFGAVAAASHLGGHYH
Method in brief: as §1

[11] = target: ETV5 (Homo sapiens, UniProt P41161 1-510); conditions: protein: recombinant; tags: N-terminal GST; dsDNA, one strand shown
Method in brief: as §1

[12] = target: HSF1 (Homo sapiens, UniProt Q00613 1-529); conditions: protein: recombinant; tags: N-terminal GST; chain copies: 3; dsDNA, one strand shown
Method in brief: as §1

[13] = target: T8, SPIC (Homo sapiens, UniProt Q8N5J4 1-248); conditions: protein: recombinant; tags: N-terminal GST; dsDNA, one strand shown
T8 sequence: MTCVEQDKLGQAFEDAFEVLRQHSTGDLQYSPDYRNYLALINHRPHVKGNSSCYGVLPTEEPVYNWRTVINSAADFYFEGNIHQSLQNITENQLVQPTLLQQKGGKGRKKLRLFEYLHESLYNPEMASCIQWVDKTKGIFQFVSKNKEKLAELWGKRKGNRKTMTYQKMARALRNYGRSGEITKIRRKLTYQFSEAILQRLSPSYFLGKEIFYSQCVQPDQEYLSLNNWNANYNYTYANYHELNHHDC
Method in brief: as §1

[14] = target: ELF4 (Homo sapiens, UniProt Q99607 1-663); conditions: protein: recombinant; tags: N-terminal GST; dsDNA, one strand shown
Method in brief: as §1

[15] = target: T9, ELK4 (Homo sapiens, UniProt P28324-2 1-405); conditions: protein: recombinant; tags: N-terminal GST; dsDNA, one strand shown
T9 sequence: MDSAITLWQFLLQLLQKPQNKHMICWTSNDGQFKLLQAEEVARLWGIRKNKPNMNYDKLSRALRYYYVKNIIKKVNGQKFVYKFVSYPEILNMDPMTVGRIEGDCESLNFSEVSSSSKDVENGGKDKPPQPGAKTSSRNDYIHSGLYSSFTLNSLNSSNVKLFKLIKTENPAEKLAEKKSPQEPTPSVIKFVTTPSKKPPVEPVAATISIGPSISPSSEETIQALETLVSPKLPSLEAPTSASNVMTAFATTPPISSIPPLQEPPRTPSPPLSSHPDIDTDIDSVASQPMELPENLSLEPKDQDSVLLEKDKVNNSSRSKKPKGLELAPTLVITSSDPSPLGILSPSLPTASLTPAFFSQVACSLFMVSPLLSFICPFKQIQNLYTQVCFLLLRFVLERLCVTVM
Method in brief: as §1

[16] = target: T10, ETV2 (Homo sapiens, UniProt O00321 1-342); conditions: protein: recombinant; tags: N-terminal GST; dsDNA, one strand shown
T10 sequence: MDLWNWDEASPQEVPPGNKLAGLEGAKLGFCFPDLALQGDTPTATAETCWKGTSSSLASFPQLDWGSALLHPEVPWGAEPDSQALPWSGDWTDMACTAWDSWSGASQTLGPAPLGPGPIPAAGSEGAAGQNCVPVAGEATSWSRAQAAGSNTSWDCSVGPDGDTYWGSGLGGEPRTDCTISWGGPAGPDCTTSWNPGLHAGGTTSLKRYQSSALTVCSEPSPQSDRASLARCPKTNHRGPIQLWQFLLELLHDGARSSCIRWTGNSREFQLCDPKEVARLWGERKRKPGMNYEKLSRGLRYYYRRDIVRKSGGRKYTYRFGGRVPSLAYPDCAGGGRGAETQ
Method in brief: as §1

[17] = target: T11, ELF3 (Homo sapiens, UniProt P78545 1-371); conditions: protein: recombinant; tags: N-terminal GST; dsDNA, one strand shown
T11 sequence: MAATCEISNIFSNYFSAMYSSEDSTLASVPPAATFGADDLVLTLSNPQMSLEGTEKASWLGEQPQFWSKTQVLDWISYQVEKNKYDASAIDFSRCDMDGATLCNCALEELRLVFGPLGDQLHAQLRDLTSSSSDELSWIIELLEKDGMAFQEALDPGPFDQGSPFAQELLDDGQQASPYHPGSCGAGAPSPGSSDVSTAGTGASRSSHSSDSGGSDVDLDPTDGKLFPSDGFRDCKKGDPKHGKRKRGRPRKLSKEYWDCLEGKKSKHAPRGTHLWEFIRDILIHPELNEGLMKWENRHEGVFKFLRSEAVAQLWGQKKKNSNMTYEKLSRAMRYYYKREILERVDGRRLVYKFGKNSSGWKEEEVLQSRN
Method in brief: as §1

[18] = target: CRX (Homo sapiens, UniProt O43186 1-299); conditions: protein: recombinant; tags: N-terminal GST; dsDNA, one strand shown
Method in brief: as §1

[19] = target: ETV1 (Homo sapiens, UniProt P50549 1-477); conditions: protein: recombinant; tags: N-terminal GST; dsDNA, one strand shown
Method in brief: as §1

ETV5, sequence (P41161 whole entry): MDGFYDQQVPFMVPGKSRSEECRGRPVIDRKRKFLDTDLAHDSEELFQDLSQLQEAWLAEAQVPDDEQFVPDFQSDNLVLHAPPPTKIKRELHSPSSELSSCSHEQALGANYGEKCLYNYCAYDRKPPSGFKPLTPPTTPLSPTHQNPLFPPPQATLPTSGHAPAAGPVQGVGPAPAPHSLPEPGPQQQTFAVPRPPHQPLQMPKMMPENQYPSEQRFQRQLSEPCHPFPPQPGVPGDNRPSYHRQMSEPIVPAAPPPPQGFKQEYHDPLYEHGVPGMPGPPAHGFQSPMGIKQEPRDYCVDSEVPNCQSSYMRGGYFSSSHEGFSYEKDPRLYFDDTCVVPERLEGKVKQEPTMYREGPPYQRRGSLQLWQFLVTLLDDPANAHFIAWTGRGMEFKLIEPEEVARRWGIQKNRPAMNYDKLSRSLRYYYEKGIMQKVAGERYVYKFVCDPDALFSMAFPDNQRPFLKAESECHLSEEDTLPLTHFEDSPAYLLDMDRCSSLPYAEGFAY
ELF1, sequence (P32519 whole entry): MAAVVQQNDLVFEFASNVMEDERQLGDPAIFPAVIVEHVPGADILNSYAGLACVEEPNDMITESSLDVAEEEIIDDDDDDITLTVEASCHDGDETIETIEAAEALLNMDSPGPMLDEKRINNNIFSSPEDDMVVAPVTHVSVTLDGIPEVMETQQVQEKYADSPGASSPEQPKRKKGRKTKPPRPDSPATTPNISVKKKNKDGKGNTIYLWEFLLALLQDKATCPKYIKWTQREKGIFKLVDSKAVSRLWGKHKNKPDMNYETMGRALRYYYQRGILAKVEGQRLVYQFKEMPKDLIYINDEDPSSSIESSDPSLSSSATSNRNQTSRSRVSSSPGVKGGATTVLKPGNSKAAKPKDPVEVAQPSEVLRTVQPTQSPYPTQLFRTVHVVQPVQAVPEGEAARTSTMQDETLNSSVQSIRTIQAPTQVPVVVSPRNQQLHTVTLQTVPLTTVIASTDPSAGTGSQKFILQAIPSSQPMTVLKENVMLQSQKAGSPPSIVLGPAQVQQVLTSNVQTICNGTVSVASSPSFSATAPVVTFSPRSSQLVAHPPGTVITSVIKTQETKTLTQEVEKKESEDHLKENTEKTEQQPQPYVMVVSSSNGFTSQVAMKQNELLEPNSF
SPIB, sequence (Q01892 whole entry): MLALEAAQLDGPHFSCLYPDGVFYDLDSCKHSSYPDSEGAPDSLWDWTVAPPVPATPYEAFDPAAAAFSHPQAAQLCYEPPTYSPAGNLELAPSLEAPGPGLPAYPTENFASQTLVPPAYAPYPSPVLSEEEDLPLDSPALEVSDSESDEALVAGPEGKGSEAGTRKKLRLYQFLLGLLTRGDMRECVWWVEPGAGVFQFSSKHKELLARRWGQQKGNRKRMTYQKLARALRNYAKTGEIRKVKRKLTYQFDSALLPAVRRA
CRX, sequence (O43186 whole entry): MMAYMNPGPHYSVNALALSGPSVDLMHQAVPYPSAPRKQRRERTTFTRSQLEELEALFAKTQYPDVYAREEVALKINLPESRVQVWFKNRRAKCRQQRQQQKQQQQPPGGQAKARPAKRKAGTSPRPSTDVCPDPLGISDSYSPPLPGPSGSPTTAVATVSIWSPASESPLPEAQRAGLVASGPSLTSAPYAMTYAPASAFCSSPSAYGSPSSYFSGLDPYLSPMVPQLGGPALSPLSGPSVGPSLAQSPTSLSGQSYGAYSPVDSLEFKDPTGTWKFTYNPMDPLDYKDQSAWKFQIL
HSF1, sequence (Q00613 whole entry): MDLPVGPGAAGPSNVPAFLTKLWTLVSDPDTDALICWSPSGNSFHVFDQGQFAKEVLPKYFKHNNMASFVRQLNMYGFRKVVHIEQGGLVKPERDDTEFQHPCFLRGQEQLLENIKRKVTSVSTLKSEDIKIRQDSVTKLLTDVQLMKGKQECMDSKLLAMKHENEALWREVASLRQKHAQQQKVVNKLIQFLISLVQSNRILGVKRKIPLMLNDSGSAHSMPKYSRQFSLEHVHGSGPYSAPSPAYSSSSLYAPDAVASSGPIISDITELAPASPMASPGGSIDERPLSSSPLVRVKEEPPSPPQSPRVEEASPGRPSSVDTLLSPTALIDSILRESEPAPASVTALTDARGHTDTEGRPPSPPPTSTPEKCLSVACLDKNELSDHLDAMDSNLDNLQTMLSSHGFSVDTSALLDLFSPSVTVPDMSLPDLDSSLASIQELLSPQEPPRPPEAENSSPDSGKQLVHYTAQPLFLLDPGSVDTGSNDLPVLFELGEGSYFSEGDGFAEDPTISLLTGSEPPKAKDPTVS
ETV1, sequence (P50549 whole entry): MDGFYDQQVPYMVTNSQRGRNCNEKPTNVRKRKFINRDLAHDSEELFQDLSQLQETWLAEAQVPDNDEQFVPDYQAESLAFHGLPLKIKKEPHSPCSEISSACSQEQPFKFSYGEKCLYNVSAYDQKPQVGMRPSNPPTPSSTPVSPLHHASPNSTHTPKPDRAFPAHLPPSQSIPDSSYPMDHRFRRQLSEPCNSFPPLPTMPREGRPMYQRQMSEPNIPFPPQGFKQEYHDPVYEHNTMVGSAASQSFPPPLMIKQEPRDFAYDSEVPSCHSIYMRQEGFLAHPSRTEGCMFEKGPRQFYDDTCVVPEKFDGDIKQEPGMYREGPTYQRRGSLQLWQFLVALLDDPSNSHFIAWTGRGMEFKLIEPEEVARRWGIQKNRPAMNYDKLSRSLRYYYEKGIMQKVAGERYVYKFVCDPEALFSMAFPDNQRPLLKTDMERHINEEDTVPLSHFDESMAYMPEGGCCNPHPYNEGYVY
ELF4, sequence (Q99607 whole entry): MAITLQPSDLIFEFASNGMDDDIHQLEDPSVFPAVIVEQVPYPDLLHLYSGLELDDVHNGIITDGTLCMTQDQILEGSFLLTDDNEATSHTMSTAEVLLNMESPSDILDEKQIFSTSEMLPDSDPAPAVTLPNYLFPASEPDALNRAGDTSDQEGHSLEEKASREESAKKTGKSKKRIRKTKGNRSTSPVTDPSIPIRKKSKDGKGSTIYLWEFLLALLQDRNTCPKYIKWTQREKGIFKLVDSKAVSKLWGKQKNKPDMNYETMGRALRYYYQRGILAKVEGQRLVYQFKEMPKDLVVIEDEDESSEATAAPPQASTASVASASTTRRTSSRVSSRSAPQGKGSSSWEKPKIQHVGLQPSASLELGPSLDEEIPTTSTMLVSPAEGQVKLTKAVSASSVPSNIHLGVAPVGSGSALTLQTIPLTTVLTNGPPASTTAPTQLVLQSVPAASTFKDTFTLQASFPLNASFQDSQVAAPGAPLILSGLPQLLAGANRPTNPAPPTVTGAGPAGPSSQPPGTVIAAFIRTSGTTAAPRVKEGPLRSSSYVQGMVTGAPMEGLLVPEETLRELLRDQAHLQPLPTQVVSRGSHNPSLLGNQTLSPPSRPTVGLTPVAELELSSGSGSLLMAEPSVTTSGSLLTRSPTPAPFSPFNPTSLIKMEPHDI

## CTAAAG
[1]
  binding signal: 1.39 fold enrichment (6-mer frequency, TF over GST control)
[2]
  binding signal: 1.35 fold enrichment (6-mer frequency, TF over GST control)
[3]
  binding signal: 1.45 fold enrichment (6-mer frequency, TF over GST control)
[4]
  binding signal: 1.36 fold enrichment (6-mer frequency, TF over GST control)
[5]
  binding signal: 1.39 fold enrichment (6-mer frequency, TF over GST control)
[6]
  binding signal: 1.35 fold enrichment (6-mer frequency, TF over GST control)
[7]
  binding signal: 1.3 fold enrichment (6-mer frequency, TF over GST control)
[8]
  binding signal: 1.31 fold enrichment (6-mer frequency, TF over GST control)
[9]
  binding signal: 1.49 fold enrichment (6-mer frequency, TF over GST control)
[10]
  binding signal: 1.29 fold enrichment (6-mer frequency, TF over GST control)
[11]
  binding signal: 1.29 fold enrichment (6-mer frequency, TF over GST control)
[12]
  binding signal: 1.48 fold enrichment (6-mer frequency, TF over GST control)
[13]
  binding signal: 1.36 fold enrichment (6-mer frequency, TF over GST control)
[14]
  binding signal: 1.34 fold enrichment (6-mer frequency, TF over GST control)
[15]
  binding signal: 1.44 fold enrichment (6-mer frequency, TF over GST control)
[16]
  binding signal: 1.29 fold enrichment (6-mer frequency, TF over GST control)
[17]
  binding signal: 1.44 fold enrichment (6-mer frequency, TF over GST control)
[18]
  binding signal: 1.85 fold enrichment (6-mer frequency, TF over GST control)
[19]
  binding signal: 1.45 fold enrichment (6-mer frequency, TF over GST control)
